# In the library only some 1.6% were active in any assay of this set; here they are far more common.
# KCNQ2 pot: KCNQ2 (rat) channel potentiation; O88943; CHO-K1 KCNQ2, FluxOR thallium flux fluorescence; stronger effect = higher value; B-score at 10 µM; 310,000 tested, 0.54% active; AID 2239;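 active = fluorescence ratio B-score at least 3 SD of library B-scores, with initial fluorescence B-score within 3 of them, cut at about 5.3 in these data; same plate scores as AID 2156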;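 note: B-score of peak minus minimum over baseline fluorescence ratio after K+ and Tl+ stimulus; positive B-score means potentiation of KCNQ2 with more thallium influx and brighter signal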
# Target sequence (O88943 whole entry, looked up): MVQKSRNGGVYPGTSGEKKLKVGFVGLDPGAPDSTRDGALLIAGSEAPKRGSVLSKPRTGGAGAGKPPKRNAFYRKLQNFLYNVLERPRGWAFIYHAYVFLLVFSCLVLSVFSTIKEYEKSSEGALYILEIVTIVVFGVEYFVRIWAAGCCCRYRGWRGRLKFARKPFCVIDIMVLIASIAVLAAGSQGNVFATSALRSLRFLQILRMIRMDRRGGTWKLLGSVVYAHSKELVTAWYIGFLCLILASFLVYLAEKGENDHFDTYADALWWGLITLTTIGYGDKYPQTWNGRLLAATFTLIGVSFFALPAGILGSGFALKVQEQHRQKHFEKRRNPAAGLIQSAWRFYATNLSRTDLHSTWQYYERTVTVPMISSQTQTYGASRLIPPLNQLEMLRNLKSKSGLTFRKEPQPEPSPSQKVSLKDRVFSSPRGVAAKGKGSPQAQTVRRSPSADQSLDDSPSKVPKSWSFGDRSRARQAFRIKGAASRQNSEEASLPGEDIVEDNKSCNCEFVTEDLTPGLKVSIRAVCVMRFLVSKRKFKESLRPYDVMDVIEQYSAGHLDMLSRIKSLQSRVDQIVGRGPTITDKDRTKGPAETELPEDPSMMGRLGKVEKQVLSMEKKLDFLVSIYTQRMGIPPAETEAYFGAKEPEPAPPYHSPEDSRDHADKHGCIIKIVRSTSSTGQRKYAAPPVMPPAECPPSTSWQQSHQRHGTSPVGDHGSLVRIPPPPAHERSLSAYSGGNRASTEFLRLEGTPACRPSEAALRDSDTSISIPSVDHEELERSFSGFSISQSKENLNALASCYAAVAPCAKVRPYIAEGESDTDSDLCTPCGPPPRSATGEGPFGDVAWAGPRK
# KCNQ2 block: blocks the rat KCNQ2 potassium channel; CHO-K1 KCNQ2, FluxOR thallium flux, 20 min; stronger effect = lower value; B-score at 10 µM; 310,000 tested, 1.1% active; AID 2156;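 active = fluorescence ratio B-score at most minus 3 library SDs, with starting brightness B-score within 2 library SDs, cut at about -5.5 in these data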
# An asterisk follows results filed as active; i = inactive; . = not tested or not shown.
SMILES,KCNQ2 pot,KCNQ2 block
C=CCNC(=O)c1c(Br)cnn1-c1ccc(C)cc1,.,i
COc1ccccc1OCC(O)Cn1nc(C)cc1C (stereo not given),.,i
COc1cccc2c1cc1c(=O)n(CC(=O)N3CCCCCC3)nc(C)n12,-5.69,-5.69*
O=C1C([N+](=O)[O-])=C(O)c2cccc3cccc1c23,.,i
CC(C)[C@H](NC(=O)OC(C)(C)C)c1nnc(S(=O)(=O)Cc2c(F)cccc2Cl)o1,0.91,i
Cc1nc(SCC(=O)NC(C)(C)C)c2c(-c3cccs3)csc2n1,-6.23,-6.23*
CCCn1c(SCC#N)nc2c(c1=O)C1(CCCC1)Cc1ccccc1-2,-6.39,-6.39*
O=C(COc1cccc(Br)c1)N/N=C1\CCCc2ccccc21,.,i
COc1ccc(CCNc2ccc(C(CC(N)=O)NC(=O)c3cc(OC)ccc3OC)cc2[N+](=O)[O-])cc1 (stereo not given),0.47,i
CCN(CC(=O)Nc1ccccc1C(F)(F)F)C(=O)c1oc2c(Cl)cccc2c1C,-6.81,-6.81*
CC(=O)N1c2ccccc2C(C)(c2ccccc2)CC1(C)C (stereo not given),.,i
Cc1ccc2c(c1)-c1ncc(C(=O)c3cc(Br)ccc3O)cc1CO2,-7.43,-7.43*
COc1ccccc1C(=O)NNC(=S)NC(=O)c1sc2ccccc2c1Cl,16.5*,i
OCC[C@@H]1C[C@@H](O)[C@H](O)[C@]2(CCCCO2)O1,0.74,i
CCc1nc(SCC(N)=O)c2c(=O)n(C)c(=O)n(C)c2n1,0.95,i
Cc1cccc(C)c1NC(=O)[C@@]1(CC(=O)O)CC(/C=C/c2ccccc2)=NO1,0.14,i
Cc1ccc(C(=O)N[C@H](C(=O)N2CCN(c3ccccc3F)CC2)C(C)C)cc1,.,i
Cc1onc(-c2ccccc2)c1CNS(=O)(=O)c1ccc(F)cc1F,.,i
C=C(C)COc1ccc(-c2ncncc2Oc2ccc(OC)cc2)c(O)c1,-5.81,-5.81*
O=C(CN1CCCCCC1)Nc1ccc(Oc2ccccc2)cc1,9.03*,i
O=C(O)COc1ccccc1Cc1ccccc1,.,i
CC(N)(C(=O)O)c1cccc(OCc2cccc(Cl)c2)c1 (stereo not given),0.04,i
O=C(CCCN1C(=O)c2ccccc2C1=O)Nc1nnc(C2CC2)s1,1.38,i
O=C(Nc1nnc(C2=COCCO2)o1)c1cccc(F)c1,2.52,i
CCOc1ccc(OCCOC(=O)CNC(=O)c2ccc(Cl)cc2Cl)cc1,.,i
SMILES,KCNQ2 pot,KCNQ2 block
Cc1ccc(NC(=O)c2cc(-c3ccccc3)nn2-c2ccccc2)c(Br)c1,.,i
Cc1ccc(C)c(NC(=S)NNC(=O)c2cc3c(s2)CCC(C)C3)c1 (stereo not given),11.3*,i
O=C(Cc1cccs1)NCc1ccccc1Br,.,i
Cn1cc(C(=O)NCN2CCCCC2)c2ccccc21,1.61,i
CC1CCc2c(sc(NC(=O)c3ccccc3C(=O)O)c2C#N)C1 (stereo not given),3.91,i
Cc1ccc(-c2cc(C(=O)NCc3ccccn3)c3ccccc3n2)cc1C,-6.1,-6.1*
O=C(Cc1ccccc1)NCC(=O)Nc1cccc(Cl)c1,0.68,i
O=C(NC(=S)Nc1nc2ccccc2s1)c1cccs1,6.76*,i
CCCC(=O)NCc1ccccc1Cl,.,i
COc1ccc(-c2nnc(Nc3nc4c(OC)cccc4s3)o2)cc1,5.45*,i
CC(=O)NC12CC3CC(C1)CC(C(=O)N1CCN(c4ncccn4)CC1)(C3)C2,1.12,i
COc1ccc(C2c3c(oc4ccc(Cl)cc4c3=O)C(=O)N2CCN2CCOCC2)cc1 (stereo not given),-6.63,-6.63*
O=C(c1ccco1)[C@@H]1[C@@H]2C(=O)N(c3ccccc3)C(=O)[C@@H]2C2c3ccccc3C=CN21 (stereo not given in full),.,i
Cc1ccc(-c2oc3ccccc3c(=O)c2OCC(=O)O)cc1,.,i
CCCc1nnc(SCC(=O)Nc2cccc(C(F)(F)F)c2)o1,0.02,i
O=C(OC(C(=O)Nc1cc(Cl)cc(Cl)c1)c1ccccc1)C1=COCCO1 (stereo not given),.,i
Cc1ccc(NC(=O)c2cc(-c3ccccc3)nn2-c2ccccc2)cc1,-5.73,-5.73*
CC(=O)c1c(C)[nH]c(C(=O)Nc2nc(-c3ccc(-c4ccccc4)cc3)cs2)c1C,-7.64,-7.64*
Cc1c(Br)c([N+](=O)[O-])nn1CC(=O)NCc1cccnc1,.,i
Cc1nc(NC(=O)CN2CCN(c3cccc(Cl)c3)CC2)sc1C(=O)N(C)C,1.46,i
Cc1ccc(-n2c(SCC(=O)Nc3ccc4c5c(cccc35)CC4)nc(O)c(C)c2=O)cc1,7.02*,i
CC(=O)c1cccc(N(CC(=O)NC2CCCC2)C(=O)c2csnn2)c1,1.2,i
Cc1ccc(C)c(NS(=O)(=O)c2cc(C(=O)Nc3ccccc3-c3ccccc3)ccc2Cl)c1,-7.09,-7.09*
Cc1cc(OCCN2CCC(Cc3ccccc3)CC2)ccc1[N+](=O)[O-],.,i
O=C(c1cc(C(=O)NCCc2ccccc2)c(=O)n(CCc2ccccc2)c1)c1cc(Cl)ccc1O,-6.38,-6.38*
SMILES,KCNQ2 pot,KCNQ2 block
COc1cccc(-c2nnc(NC(=O)c3ccc4ncsc4c3)o2)c1,.,i
CC(Oc1ccc(Cl)cc1Cl)C(=O)NCCCCc1ccccc1 (stereo not given),.,i
COc1cc(-c2[nH]ncc2CN2CCN(c3cccc(C)n3)CC2)cc(OC)c1OC,3.51,i
O=C(NNC1=C(C(=O)C(F)(F)F)CCC1)c1ccc(Br)cc1,4.77,i
CCC(C)(C)NC(=O)C(c1cccc(OC)c1)N(C(=O)CNC(=O)c1cccs1)c1cccnc1 (stereo not given),.,i
COc1ccc(/C=C/C(=O)c2ccccc2)cc1COc1ccccc1F,-7.58,-7.58*
O=[N+]([O-])c1ccc(-[n+]2nc(-c3ccccc3)nn2-c2ccccc2)cc1,.,i
CCOc1ccc(C2C(C(=O)OC)=CN(C(C)c3ccccc3)C=C2C(=O)OC)cc1 (stereo not given),-7.43,-7.43*
O=c1cc(CN2CCN(S(=O)(=O)c3ccc4c(c3)OCCO4)CC2)c2ccc(O)cc2o1,-5.59,-5.59*
CCOC(=O)/C(=C\c1ccc(Cl)cc1)c1nc2sc(C)c(C)c2c(=O)[nH]1,-6.93,-6.93*
Cc1ccc2[nH]c3c(N4CCN(Cc5ccccc5)CC4)ncnc3c2c1,.,i
O=C(O)c1ccccc1Nc1cc(Cl)c2nonc2c1[N+](=O)[O-],0.04,i
COc1ccc(OC)c(NC(=O)c2[nH]c(C)c(C(C)=O)c2C)c1,0.07,i
O=c1c2ccccc2nc(-c2ccccc2)n1/N=C/c1ccc([N+](=O)[O-])cc1,-7.61,-7.61*
Cc1ccc(-n2ncc3c(SCC(N)=O)ncnc32)cc1C,0.02,i
CCN1CN(Cc2ccco2)CNC1=S,0.14,i
O=S(=O)(c1ccccc1Cl)N1CCCC(c2nc(-c3cccnc3)no2)C1 (stereo not given),0.89,i
COc1ccc2[nH]cc(/C=C/c3cc[n+](C)cc3)c2c1,.,i
CCOC(=O)N1CCN(C(=O)c2cccc(-n3c(=S)[nH]c4cc(Cl)ccc4c3=O)c2)CC1,2.15,i
COc1ccc(C)cc1NC(=O)c1ccccc1NS(=O)(=O)c1cccc2cccnc12,.,i
CC1Cc2ccccc2N1C(=O)CCn1c(=O)sc2ccccc21 (stereo not given),-6.04,-6.04*
Cc1cc(C)n(C(=O)CCCn2nc(C)c([N+](=O)[O-])c2C)n1,.,i
NC(=O)C1CCN(C2=C(Cl)C(=O)c3ccccc3C2=O)CC1,-12.2,-12.2*
